High-throughput results deposited in PubChem by National Center for Advancing Translational Sciences (NCATS).
D1 antagonist: human D1 dopamine receptor antagonism. AID 504652. activity change, negative = inhibition, % at 10 µM. HEK293 TREx D1 cells, calcium flux, dopamine EC80; active compounds read low. actives 3.2% (n = 360,000); in the data active means activity change below about -30%; further: on the % scale 0 is the no-effect control and ±100 the full control effect
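Kinetic fluorescence of a calcium dye serves as the read-out. D1-expressing Hek293 Trex cells, induced overnight at 30 C, are exposed to compound for 180 s before an EC80 dopamine addition, then read 180 s further.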
TRHR enhancer: allosteric enhancers of human TRH receptor; P34981; actives 0.66% (n = 360,000); AID 493056; TRHR cells, fluo-8 calcium fluorescence, EC20 TRH enhancement; enhancement, % at 2 µM; in the data active means enhancement above about 30%; further: 0% is about no effect
Target sequence (P34981 whole entry, looked up): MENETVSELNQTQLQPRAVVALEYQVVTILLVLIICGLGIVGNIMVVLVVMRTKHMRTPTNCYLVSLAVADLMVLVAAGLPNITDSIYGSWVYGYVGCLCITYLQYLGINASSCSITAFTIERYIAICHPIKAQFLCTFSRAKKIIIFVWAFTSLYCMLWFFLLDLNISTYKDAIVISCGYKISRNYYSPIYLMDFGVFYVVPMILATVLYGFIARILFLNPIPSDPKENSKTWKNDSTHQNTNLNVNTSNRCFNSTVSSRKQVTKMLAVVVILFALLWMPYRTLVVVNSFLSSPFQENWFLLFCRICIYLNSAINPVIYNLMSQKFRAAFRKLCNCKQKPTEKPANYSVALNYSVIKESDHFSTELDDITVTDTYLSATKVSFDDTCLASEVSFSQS
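TRHR-expressing cells loaded with fluo-8 calcium dye were read kinetically (ex 480/em 530) during compound addition, then stimulated with an EC20 of TRH (10 nM final). Enhancement of the Gq-mediated intracellular calcium response was scored.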
TRHR agonist: TRH receptor (human) agonism; TRHR cells, calcium flux fluo-8, FDSS agonist mode; activation, % at 2 µM; actives 0.18% (n = 360,000); further: 0% is about no effect
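Fluo-8-loaded TRHR cells; 10 s baseline, compound added, kinetic Ca2+ fluorescence read 1/s, agonist mode.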
D1 PAM: enhances dopamine response at the human D1 receptor | P21728 | HEK293 TREx D1 cells, calcium flux, dopamine EC20 potentiation | potentiation, % at 10 µM | actives 0.036% (n = 360,000) | AID 504651; in the data active means potentiation above about 30%; further: 0% is about no effect
D1 agonist: agonists of human D1 dopamine receptor; P21728; HEK293 T-REx D1 cells, calcium flux, agonist mode; activation, % at 2 µM; actives 1% (n = 360,000); further: 0% is about no effect
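Tetracycline-induced HEK293 TREx D1 cells, force-coupled to calcium signalling, were dye-loaded with a no-wash calcium kit. Compound was pin-added after a 10 s baseline. Fluorescence was read kinetically at 1 cycle/s for 180 s, with calcium rises flagged as agonism.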
Starred values were filed as active, the others as inactive; . = no result given; ! = a repeat was not active. Hits are enriched below; roughly 4.7% of the tested compounds scored in any of these assays. Unless noted, no stated cut-off is given here; in the data, active means activation above about 30%; inactive means the rest.

SMILES	D1 antagonist	TRHR enhancer	TRHR agonist	D1 PAM	D1 agonist
CCCCCNc1nc2sc3c(c2c(=O)n1-c1cccc(Cl)c1)CCN(C)C3	-85*	-23	0	-5	0
COC(=O)c1ccc(-n2c(/C=C\c3cccc(Br)c3)nc3ccccc3c2=O)cc1	-32*	0	0	-2	4
CC(C)c1ccc(NC(=O)NCc2ccccn2)cc1	-34*	-2	0	3	4
CCCOc1ccc2ccccc2c1/C=N/n1cnnc1	2	8	0	6	1
Cc1cc2oc(C(=O)Nc3cccc(-c4nc5ccccc5o4)c3)c(C)c2cc1Cl	-5	33*	-1	0	3
CCOC(=O)C1=C(CSc2nc(CC)c(C)cc2C#N)OC(N)=C(C#N)C1c1ccc(OC)cc1 (configuration not stated)	4	-9	2	-1	7
Cc1ccc(Cl)cc1NS(=O)(=O)c1ccc(-n2cccn2)cc1	-30*	0	0	-10	13
COc1ccc(S(=O)Cc2ccc(C(=O)N3CCN(c4cccc(C)c4C)CC3)o2)cc1 (configuration not stated)	-42*!	-7	0	1	11
Nc1ccc(C23CC4CC(CC(CO)(C4)C2)C3)cc1	-4	26	-1	-1	10
Cc1sc2ncnc(N3CCC(C(=O)NNC(=O)COc4ccccc4Cl)CC3)c2c1C	5	12	0	-14	12
CC(C)(C)c1ccc(C(=O)N2CCC(c3noc(-c4ccc(S(=O)(=O)N5CCCC5)cc4)n3)CC2)cc1	10	0	2	3	0
CN(C)CCCN(C(=O)CCc1ccccc1)c1nc2ccc(F)cc2s1	-6	0	4	-7	32*
O=C(NC1CCCN(Cc2ccc(Cl)cc2)C1)C1CCC1 (configuration not stated)	-7	31*	-2	-3	2
CCn1c(=N)c(C(=O)NC2CCCCC2)cc2c(=O)n3cc(C)ccc3nc21	-31*	-5	1	0	2
COc1ccccc1C(=O)Nc1c(C(=O)NC(C)(C)C)oc2ccccc12	64	12	1	33*	33*
O=C(c1cc(-c2ccc(F)cc2)nc2ccccc12)N1CCN(C2CCS(=O)(=O)C2)CC1 (configuration not stated)	-32*	4	0	1	0
c1ccc(CN(Cc2ccccc2)c2c3c(nc4ncnn24)CCC3)cc1	-5	-4	-1	-1	3
CC1CCN(C(=O)CC(NC(=O)c2ccccc2Cl)c2ccccc2)CC1 (configuration not stated)	-20	-1	0	19	0
Cc1ccc(S(=O)(=O)N(C)Cc2ccc(C(=O)N/N=C/c3ccc(OC(F)F)cc3OC(F)F)cc2)cc1	-13	6	1	-4	4
COC(=O)/C(N=Nc1c(C)n(C)n(-c2ccccc2)c1=O)=C(\C)O	-9	33*	0	1	1
C=CCC(NCc1ccccc1)c1ccco1 (configuration not stated)	-57*	3	0	-13	1
Nc1c(C=C2C=CC(=O)C=C2)c(=O)nc2sc(CC(=O)N3CCOCC3)nn12	-9	-12	0	-3	2
CCN(CC)CCNC(=O)c1ccc2c(=O)n3nc(Nc4ccccc4)sc3nc2c1	-7	-5	0	0	2
Cc1ccccc1CN1C(=O)c2ccccc2S(=O)(=O)c2ccc(C(=O)OCC3CCCO3)cc21 (configuration not stated)	-5	-5	0	-5	3
Cc1ccc(NC(=O)CSc2nnc(-c3nnn(-c4ccc(F)cc4)c3C)o2)cc1Br	-13	7	0	1	3
SMILES	D1 antagonist	TRHR enhancer	TRHR agonist	D1 PAM	D1 agonist
COc1ccc(S(=O)(=O)N2CCN(c3ccccc3F)CC2)cc1-c1noc(C)n1	-34*	-7	74*	-3	6
COc1ccc(Cn2cc(C(=O)c3ccc(C)c(C)c3)c(=O)c3ccccc32)cc1	-11	3	0	5	7
COc1ccc(CCNCc2cc(C)n(-c3ccc(OC)cc3)c2C)cc1	-6	-14	0	-8	55*
CCCOC(=O)c1ccc(Oc2cn[nH]c2-c2ccc(OCC)cc2O)cc1	-1	1	0	-3	2
Cc1ccc(C(=O)OCC(=O)c2c[nH]c3ccccc23)cc1	-1	3	0	-4	3
CCOc1ccccc1N1CCN(Cc2cn[nH]c2-c2ccc(F)cc2)CC1	58	3	1	4	43*
COc1ccc(C(=O)NCCn2cc(SCc3c(F)cccc3Cl)c3ccccc32)cc1	2	3	2	-4	0
Cc1ccc(NC(=O)N2CCCC2C(=O)NCc2ccc(Cl)cc2)cc1 (configuration not stated)	1	-5	0	-3	3
CCC(C(=O)OCC(=O)N1CCN(S(=O)(=O)c2ccc(C)cc2C)CC1)c1ccccc1 (configuration not stated)	-3	-5	1	.	49*
CCC(C)NS(=O)(=O)c1cc2c3c(c1)CCN3C(=O)CC2 (configuration not stated)	1	-5	0	-8	2
CC(=O)c1cccc(NC(=S)NC(=O)Cc2ccc(Cl)cc2)c1	-1	3	6	-5	63*
C/C(N)=C(/C#N)C(=O)COC(=O)c1cccc2ccccc12	-34*	1	1	-10	3
O=C(O)c1nn(CCOc2ccccc2F)c(=O)c2ccccc12	12	-9	-1	2	3
O=[N+]([O-])c1ccc(NC(=S)N2CCc3ccccc3C2)cc1	-33*	-1	0	-10	13
COc1cc(Cc2cnc(N)nc2N)cc(OC)c1OC	-48*!	5	1	4	-1
COc1ccc(Cl)cc1NC(=O)c1cc(=O)c2cc(C)cc(C)c2o1	-8	0	0	1	1
CC(C)(CO)NCc1ccccc1OCC(=O)Nc1ccccc1	-18	-3	0	-4	6
COc1ccc(N(C)S(=O)(=O)c2cccc(C(=O)Nc3ccc(OC)nc3)c2)cc1	-8	-3	0	-1	8
CCCn1cc(CN2CCN(Cc3ccc(C)o3)C(CCO)C2)c(C)n1 (configuration not stated)	-36*	17	0	1	1
COc1ccccc1NC(=S)NCC1CCC(CNC(=S)Nc2ccccc2OC)CC1 (configuration not stated)	-85*	27	0	0	1
